Laboratory results as given in PubChem BioAssay AID1745853 (National Center for Advancing Translational Sciences (NCATS), 2022).
Hit rate of the full screen: of about 25,000 compounds, about 970 (3.9%) were called active. Another 8% or so got no clear call; they are omitted. The rule behind the calls is not given here. The full list was thinned out, with actives kept by preference.

What was measured:
Assay in all cases: Primary Screen for Target Class Profiling of Small Molecule Inhibitors of Methyltransferases
[1] = target: Catechol O-methyltransferase (Homo sapiens) (UniProt P21964); settings: purified enzyme, MTase-Glo SAH luminescence; activity change, negative = inhibition: at 40 µM, stronger effect = lower value; outcome: 40 uM
Sequence of Catechol O-methyltransferase (Homo sapiens) (P21964 whole entry, looked up): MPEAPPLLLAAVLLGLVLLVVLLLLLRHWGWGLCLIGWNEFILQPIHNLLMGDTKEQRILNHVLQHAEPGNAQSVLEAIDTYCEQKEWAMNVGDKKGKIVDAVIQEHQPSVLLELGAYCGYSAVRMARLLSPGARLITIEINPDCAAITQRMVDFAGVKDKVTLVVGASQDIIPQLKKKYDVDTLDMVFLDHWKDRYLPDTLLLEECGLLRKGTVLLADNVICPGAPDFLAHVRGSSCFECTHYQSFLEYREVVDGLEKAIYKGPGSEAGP
Outline: (§1)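 Each enzyme was assayed with SAM and its substrate. SAH formation detected by MTase-Glo luminescence; single-point 40 uM screen[…].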

[2] = target: Glycine N-methyltransferase (Homo sapiens) (UniProt Q14749); settings: purified enzyme, MTase-Glo SAH luminescence; measured here: GNMT inhibition; at 40 µM; stronger effect = lower value
Sequence of Glycine N-methyltransferase (Homo sapiens) (Q14749 whole entry, looked up): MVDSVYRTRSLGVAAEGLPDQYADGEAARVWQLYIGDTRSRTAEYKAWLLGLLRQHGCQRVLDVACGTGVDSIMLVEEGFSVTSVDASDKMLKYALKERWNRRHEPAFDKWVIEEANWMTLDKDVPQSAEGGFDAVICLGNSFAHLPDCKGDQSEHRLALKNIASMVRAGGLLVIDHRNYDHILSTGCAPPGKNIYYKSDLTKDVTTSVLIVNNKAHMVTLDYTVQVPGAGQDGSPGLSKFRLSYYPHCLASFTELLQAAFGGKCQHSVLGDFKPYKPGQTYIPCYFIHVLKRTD
Outline: as §1

[3] = target: Guanidinoacetate N-methyltransferase (Homo sapiens) (UniProt Q14353); settings: purified enzyme, MTase-Glo SAH luminescence; measured here: GAMT inhibition; at 40 µM; stronger effect = lower value
Outline: as §1

[4] = target: Histamine N-methyltransferase (Homo sapiens) (UniProt P50135); settings: purified enzyme, MTase-Glo SAH luminescence; measured here: HNMT inhibition; at 40 µM; stronger effect = lower value
Sequence of Histamine N-methyltransferase (Homo sapiens) (P50135 whole entry, looked up): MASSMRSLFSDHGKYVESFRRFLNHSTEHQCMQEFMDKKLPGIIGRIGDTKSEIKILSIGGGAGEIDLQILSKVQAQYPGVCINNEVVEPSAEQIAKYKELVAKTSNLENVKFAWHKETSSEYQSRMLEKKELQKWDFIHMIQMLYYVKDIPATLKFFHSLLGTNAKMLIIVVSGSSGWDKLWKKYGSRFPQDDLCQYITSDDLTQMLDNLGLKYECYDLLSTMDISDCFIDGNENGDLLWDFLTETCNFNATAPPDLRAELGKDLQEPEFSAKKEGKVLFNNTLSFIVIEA
Outline: as §1

[5] = target: Nicotinamide N-methyltransferase (Homo sapiens) (UniProt P40261); settings: purified enzyme, MTase-Glo SAH luminescence; measured here: NNMT inhibition; at 40 µM; stronger effect = lower value
Sequence of Nicotinamide N-methyltransferase (Homo sapiens) (P40261 whole entry, looked up): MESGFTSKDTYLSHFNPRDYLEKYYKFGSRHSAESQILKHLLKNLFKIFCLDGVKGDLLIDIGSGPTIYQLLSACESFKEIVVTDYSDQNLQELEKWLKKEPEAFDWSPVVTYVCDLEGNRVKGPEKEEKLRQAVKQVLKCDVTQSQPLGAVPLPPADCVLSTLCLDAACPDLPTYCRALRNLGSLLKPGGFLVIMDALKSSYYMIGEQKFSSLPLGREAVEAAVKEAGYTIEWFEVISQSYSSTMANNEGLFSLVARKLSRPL
Outline: as §1

[6] = target: Phenylethanolamine N-methyltransferase (Homo sapiens) (UniProt P11086); settings: purified enzyme, MTase-Glo SAH luminescence; measured here: PNMT inhibition; at 40 µM; stronger effect = lower value
Sequence of Phenylethanolamine N-methyltransferase (Homo sapiens) (P11086 whole entry, looked up): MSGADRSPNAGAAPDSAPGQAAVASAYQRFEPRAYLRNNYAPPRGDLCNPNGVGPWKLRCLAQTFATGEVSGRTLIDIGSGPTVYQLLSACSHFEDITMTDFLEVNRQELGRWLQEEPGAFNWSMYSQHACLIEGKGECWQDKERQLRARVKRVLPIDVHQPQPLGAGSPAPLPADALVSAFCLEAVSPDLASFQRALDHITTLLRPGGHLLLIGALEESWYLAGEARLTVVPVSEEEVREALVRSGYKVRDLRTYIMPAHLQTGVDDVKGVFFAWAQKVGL
Outline: as §1
% is set by controls: 0 for no effect and ±100 for the full control effect.

| Structure (SMILES) | activity change, negative = inhibition [1] | activity change, negative = inhibition [2] [%] | activity change, negative = inhibition [3] [%] | activity change, negative = inhibition [4] [%] | activity change, negative = inhibition [5] [%] | activity change, negative = inhibition [6] [%] |
| --- | --- | --- | --- | --- | --- | --- |
| COc1cccc(-c2nnc3n(CCc4ccccc4)c(=O)c4ccccc4n23)c1O | 0.892% (inactive) | -4.84 | 0.066 | 2.53 | -3.08 | 0.274 |
| CCN1CCN(C(=O)Cn2nc(C)c3sc(-c4ccccc4)nc3c2=O)CC1 | -3.83% (inactive) | -9.13 | -4.75 | -2.34 | -11.6 | -11 |
| CCCn1c(=O)c2ccc(C(=O)NC(C)CC)cc2n2c(=O)n(CC(=O)Nc3ccccc3)nc12 (stereo not drawn) | -0.37% (inactive) | 0.266 | 3.33 | 0.842 | -0.601 | 3.03 |
| Nc1ccc2c3c(cccc13)C(=O)NC2=O | -69.4% (active) | -41.1 | -13 | -8.7 | -18.3 | -8.01 |
| O=C1NC(=NC2CCCC2)C2(CCCN([S+](=O)([O-])c3ccccc3)C2)N1c1cccnc1 (stereo not drawn) | -0.276% (inactive) | -3.99 | -4.94 | -1.01 | -11 | -21.7 |
| COc1ccc(NC(=O)c2ccc(-c3ccc(C(=N)N)cc3C)cc2)cc1N1CCN(C)CC1 | -7.6% (active) | -8.27 | -7.77 | -66.3 | -22.1 | -8.76 |
| COc1cc2ncnc(Nc3cccc(Cl)c3F)c2cc1OC(=O)N1CCN(C)C[C@H]1C | -20.9% (inactive) | -14.7 | 0.224 | -20.1 | -5.9 | -15.1 |
| CCCc1sc(NC(=O)C[C@H]2NC(=O)c3ccccc3NC2=O)nc1C(=O)OC | -0.596% (active) | -52 | 0.55 | -1.11 | -24.7 | -7.16 |
| CCC(CC)C(=O)NC[C@H]1O[C@@H](CC(=O)N2CCC(C)CC2)[C@H](O)[C@@H]1O | 0.159% (inactive) | -5.41 | -3.2 | 0.02 | -4.29 | -0.431 |
| CCNC(=O)C#Cc1ccc2c(C(=Nc3ccc(CN(C)C)cc3)c3ccccc3)c(O)[nH]c2c1 | -18.4% (active) | -35.9 | -5.11 | -64.7 | -34.2 | -13.1 |
| Cc1cnc(-c2ccncc2)n1CCN | -5.2% (inactive) | -4.08 | -7.5 | -1.23 | -6.93 | -8.39 |
| COc1cccc(C(=O)N(CC(C)C)CC2CN(C(=O)Nc3ccccc3)CCO2)c1 (stereo not drawn) | -3.51% (inactive) | -5.73 | -3.93 | -3.02 | -7.14 | 0.149 |
| CCCS(=O)(=O)N1CCCC(Cn2c(C)nc3cccnc32)C1 (stereo not drawn) | -1.28% (active) | -90.9 | -3.03 | -2.37 | -5.85 | -1.53 |
| CCOC(=O)c1cc2n(n1)CC(C)(C(=O)NCc1ccc(F)cc1)N(Cc1ccccc1OC)C2=O (stereo not drawn) | -3.88% (inactive) | -3.75 | 3.18 | 0.898 | -7.43 | -5.73 |
| CCc1cccc(NC(=O)Cn2c(=O)oc3cc(S(=O)(=O)N4CCC(C)CC4)ccc32)c1 | 0.729% (inactive) | -4.13 | 4.45 | -8.18 | -16.8 | -14.1 |
| Cc1nn(-c2ccccc2)c2c1C(C)N(C1CCN(C(=O)NC3CCCC3)C1)C2=O (stereo not drawn) | -10.5% (inactive) | -9.42 | -11.7 | -6.3 | -12.4 | -12 |
| O=C(NCc1ccc2c(c1)OCO2)c1sc(=S)n2c1[nH]c(=O)c1ccccc12 | -20.2% (active) | -52.7 | 0 | -2.67 | -35.9 | -28.2 |

| Structure (SMILES) | activity change, negative = inhibition [1] | activity change, negative = inhibition [2] [%] | activity change, negative = inhibition [3] [%] | activity change, negative = inhibition [4] [%] | activity change, negative = inhibition [5] [%] | activity change, negative = inhibition [6] [%] |
| --- | --- | --- | --- | --- | --- | --- |
| COCCN1CC2(CCC1=O)CCN(C(=O)[C@@H]1C[C@@H](O)CN1)CC2 | 4.29% (inactive) | -0.827 | -1.32 | 1.21 | 0.29 | -19.8 |
| O=C(O)CC1CCC(c2ccc(-c3ccc(Nc4ccc(C(F)(F)F)nc4)cn3)cc2)CC1 (stereo not drawn) | 17.9% (active) | -52.1 | -12.8 | 1.31 | -35.3 | -4.28 |
| COCCOc1cc(=O)n2c(c1C(=O)NCc1ccccc1)CCOCC2 | -1.21% (inactive) | 1.04 | -0.934 | 1.39 | -1.22 | 1.39 |
| CN1C(=O)c2cc(C(=O)N3CCN(Cc4ccccc4)CC3)nn2CC1(C)C(=O)NCc1ccccc1 (stereo not drawn) | 1.23% (inactive) | 5.09 | 0.749 | 4.84 | 6.08 | -8.04 |
| Cc1c(NC(=O)c2cc(C(N)=O)nc3cc(F)ccc23)c(C(F)(F)F)nn1Cc1ccc(C#N)cc1 | -4.71% (inactive) | -5.91 | -2.28 | 3.43 | -13.8 | 1.39 |
| CN(CCc1ccccn1)c1ncccc1CNC(=O)C1CCc2ccccc21 (stereo not drawn) | -4.9% (inactive) | -5.71 | -6.23 | -3.62 | -10.6 | -5.62 |
| Cc1cc2c(cc3n2CC(C)(C(=O)NC2CCCCCC2)N(Cc2cccs2)C3=O)o1 (stereo not drawn) | -1.18% (inactive) | -9.3 | 4.66 | -6.23 | -21 | -2.94 |
| Cc1cccc(CCNC(=O)c2cc3n(n2)CC(C)(C(=O)NCc2ccccc2)N(C)C3=O)c1 (stereo not drawn) | 0.858% (inactive) | 3.01 | 0.251 | 3.89 | 3.49 | 1.3 |
| Cc1ccc(COc2ccc3c(-c4ccccc4)cc(=O)oc3c2)cc1 | 1.55% (inactive) | -1.02 | 8.91 | 3.98 | 6.08 | -3.92 |
| COc1ccccc1-c1[nH]nc2ncc(C(=O)N3CCN(Cc4ccccc4)CC3)nc12 | -63.8% (active) | -70.9 | -63.7 | -73.4 | -59.4 | -76.7 |
| COC(=O)c1ncn2c1C(=O)N(Cc1ccc(OC)cc1)C(C)(C(=O)NCc1ccccc1)C2 (stereo not drawn) | -12.8% (inactive) | -10.1 | -0.727 | -7.43 | -6.98 | -9.09 |
| NCCCC(=O)N1CCN(C2CCNCC2)C(=O)C1 | -0.26% (inactive) | -0.497 | -3.99 | 1.59 | -1.96 | 0.025 |
| CN1C(=O)C2(CCN(Cc3cccn3C)C2)c2ccccc21 (stereo not drawn) | -4.01% (inactive) | -11.7 | -5.16 | -17.5 | -15.9 | -0.794 |
| NC(=O)c1cnc(NCCc2ccc(O)c(Cl)c2)nc1NCc1ccccc1 | -21.7% (active) | -31.8 | -12.1 | -36 | -88.5 | -23.4 |
| COc1cccc(S(=O)(=O)N2CCC([C@H]3[C@@H](OC)C(=O)N3C(C)C)CC2)c1 | -16.7% (inactive) | -11 | -0.234 | -8.83 | -11.7 | -7.58 |
| N#CSc1cc(SC#N)c(N)nc1N | -62.1% (active) | -92.7 | -77.3 | -92.3 | -58.6 | -40.8 |
